The list is not random: actives were taken first. Their share in the collection is about 32%.
CYP2C19 activ: cytochrome P450 2C19 (human) activation | P33261 | AID 1025 | recombinant CYP2C19, luciferin-H EGE luminescence; active compounds read high; 0 = fully inhibited enzyme, 1 = untreated enzyme | 96,000 tested, under 10 active | activation factor at 5 µM;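 active means activation factor of at least 2 at 5 µM in the primary screen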
CYP2C9 inh: human CYP2C9 inhibition. P11712. CYP2C9 Supersomes, luciferin-H conversion, luminescence. inhibition, % at 5 µM. 96,000 tested, 20% active. AID 777;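 active means blocking of liver enzyme CYP2C9 beyond about 50% at 5 µM, limit read from the data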
Target sequence (P11712 whole entry, looked up): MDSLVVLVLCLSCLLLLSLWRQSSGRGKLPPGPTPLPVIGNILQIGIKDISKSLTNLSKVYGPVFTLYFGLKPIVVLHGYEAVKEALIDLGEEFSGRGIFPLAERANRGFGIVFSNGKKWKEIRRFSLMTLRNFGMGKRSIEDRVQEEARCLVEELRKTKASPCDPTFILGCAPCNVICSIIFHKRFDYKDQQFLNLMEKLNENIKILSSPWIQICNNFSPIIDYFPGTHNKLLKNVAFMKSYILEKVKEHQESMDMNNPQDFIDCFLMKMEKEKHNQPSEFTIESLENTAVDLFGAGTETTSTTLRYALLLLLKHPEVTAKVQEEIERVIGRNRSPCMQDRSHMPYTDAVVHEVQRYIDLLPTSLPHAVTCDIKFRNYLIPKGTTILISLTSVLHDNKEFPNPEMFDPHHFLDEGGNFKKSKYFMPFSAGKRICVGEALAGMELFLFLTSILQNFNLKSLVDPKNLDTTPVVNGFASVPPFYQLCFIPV
PostGolgi ctrl: growth of the yeast control strain, post-Golgi counter-screen. efflux-deficient yeast background strain, growth absorbance A615, 16 h. inhibition, % at 10 µM. 98,000 tested, 5% active
PostGolgi yeast: growth inhibition of a yeast mutant, post-Golgi transport screen. 98,000 tested, 0.9% active. AID 739. inhibition, % at 10 µM. post-Golgi transport phenotypic cell assay;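 further: yeast cells grown in 1536-well plates; yeast grown about 18 h at 30C before absorbance read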
CYP2C19 inhib: human CYP2C19 inhibition | P33261 | CYP2C19 Supersomes, luciferin-H EGE luminescence, 30 min | inhibition, % at 5 µM | 96,000 tested, 21% active | AID 778;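 active means CYP2C19 inhibition above a set limit at 5 µM in the primary screen, cut at about 50% in these data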
CYP2C9 activ: activators of human CYP2C9; P11712; activation factor at 5 µM; recombinant CYP2C9, luciferin-H conversion, luminescence; active compounds read high; factor 1 = untreated enzyme, 0 = blocked; 96,000 tested, 1.4% active;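 active means activation factor of 2 or more for CYP2C9 at a 5 µM dose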
Large screens that a line does not name were inactive. Unless noted, no stated cut-off is given here; in the data, active means inhibition above about 30%; inactive means the rest.

Cn1cccc1Cc1nnc(SCC(=O)Nc2ccc3c(c2)OCO3)n1-c1ccc(F)cc1	none
CC(=O)Nc1nc(-c2ccc(Cl)cc2)nc(C)c1C(C)=O	none
COc1ccc(-c2c(NC(=O)c3ccco3)n(C)c3ccccc3c2=O)cc1	none
CC(CNS(=O)(=O)c1cc(Cl)ccc1Cl)CN(C)C (stereo not given)	none
Cc1ccc(NC(=O)CC2CS(=O)(=O)CC2CC(=O)Nc2ccc(C)c(C)c2)cc1C (stereo not given)	none
COc1ccc(/C=C/c2ccncc2)c2ccccc12	CYP2C9 inh 54, PostGolgi ctrl 43, CYP2C19 inhib 88
CN(C)c1ccnc(Oc2ccc(Cl)cc2)c1C#N	none
COc1ccc2c(c1)sc1nc(-c3ccccc3)cn12	CYP2C9 inh 92, CYP2C19 inhib 82
Cc1ccc(NC(=O)CSc2nnc(Cn3cnc4ccccc43)o2)cc1	CYP2C9 inh 65
CCOc1cccc(C(=O)Nc2ccc3oc(Cc4ccc(Cl)cc4)nc3c2)c1	CYP2C9 inh 58
N#C/C(=C(/O)CSc1ccccc1C(=O)O)c1nc2ccccc2s1	none
Oc1cnn(-c2ccccc2)c1	PostGolgi ctrl 32
Cc1ccc(C2C(C#N)=C(N)SC(N)=C2C#N)c(C)c1	CYP2C19 inhib 54.2
COCCNC(=O)CN(c1ccc(C)cc1)S(=O)(=O)c1ccc(SC)cc1	CYP2C9 inh 77, CYP2C19 inhib 98
CCc1ccc(NC(=O)CSc2nnc(SCC(=O)Nc3ccc(CC)cc3)n2N)cc1	CYP2C9 inh 61.9
CCn1c(=O)c2c3c(sc2n2c(=S)[nH]nc12)CCC3	CYP2C9 inh 97, CYP2C19 inhib 80
O=C(Nc1nnc(-c2cccs2)o1)c1cccc(Oc2ccccc2)c1	PostGolgi yeast 34
CC(=O)Nc1ccc(NC2=Nc3ccccc3N3C2=Nc2c(c(C)nn2-c2ccccc2)C3c2ccccc2)cc1 (stereo not given)	none
O=C1CSC(c2ccc3c(c2)OCO3)N1c1ccc(Oc2ccccc2)cc1 (stereo not given)	CYP2C9 inh 59.6
O=C1c2ccccc2C(=O)N1Cc1nc(-c2ccccn2)no1	none
CC(=O)Nc1ccc(-c2nc3c(C)cccc3[nH]2)cc1	none
O=C(c1ccc(Br)o1)N(c1ccc(Br)cc1)C1C=CS(=O)(=O)C1 (stereo not given)	CYP2C9 inh 59, CYP2C19 inhib 86
ON=Cc1cccn1-c1ccccc1	PostGolgi yeast 30.5
Cc1nn(Cc2ccc(C(=O)Nc3nccs3)cc2)c(C)c1Cl	none
COc1ccccc1CN(Cc1cc2c(C)ccc(C)c2[nH]c1=O)Cc1nnnn1Cc1ccco1	CYP2C9 inh 80, CYP2C19 inhib 60
COc1ccc(N2C(=O)C3C4C=CC(C5CC45)C3C2=O)c([N+](=O)[O-])c1 (stereo not given)	CYP2C9 activ 2
CCOc1ccccc1/C=c1\sc2ncnn2c1=O	CYP2C9 activ 2.2
Cc1cccc(NS(=O)(=O)c2cc(C(=O)NCCC3=CCCCC3)ccc2Cl)c1	CYP2C9 inh 68, PostGolgi ctrl 35
COc1ccc(NC(=O)CSc2nnc(-c3cccs3)n2-c2ccccc2)cc1	none
CCOC(=O)c1c(N)c(C#N)c2n1CCCCC2	CYP2C19 inhib 95
Cc1cc2ncn(C(=O)c3c(-c4ccccc4)noc3C)c2cc1C	CYP2C9 inh 58
CCN(CC)C(=O)CC(c1ccc(F)cc1)c1ccco1 (stereo not given)	CYP2C19 inhib 62
COc1ccc(C2SCC(=O)N2CCCN(C)C)cc1 (stereo not given)	none
CCCCCn1c(CCC(=O)Oc2ccccc2OC)nc2c1c(=O)[nH]c(=O)n2CCCC	none
CC(C)(C)n1nnnc1C(c1cccs1)N(Cc1ccccc1)Cc1cccnc1 (stereo not given)	none
COc1ccc(C(=O)N2CCCC(c3nc(-c4cccs4)no3)C2)cc1 (stereo not given)	CYP2C9 inh 74, CYP2C19 inhib 84
COC(=O)CSc1nnc(CNC(=O)c2ccco2)n1-c1ccc(F)cc1	none
COC(=O)CSC1=C(C#N)C(c2ccc(C(C)C)cc2)CC(=O)N1 (stereo not given)	none
COc1cc(Cn2c(-c3nonc3N)nc3ccccc32)ccc1C	CYP2C9 inh 74.3
O=C(CN1CCC(C(=O)c2ccc(F)cc2)CC1)Nc1ccccc1	CYP2C9 inh 57.0
CCOC(=O)c1c(N)sc2c(O)c(Br)ccc12	CYP2C9 inh 73, PostGolgi ctrl 49
O=C(CN1CCCN(S(=O)(=O)c2ccc(Br)cc2)CC1)Nc1ccc2c(c1)OCO2	none (no result: CYP2C19 activ, CYP2C9 inh, CYP2C19 inhib, CYP2C9 activ)
CCOc1ccc(S(=O)(=O)N(CC(=O)Nc2cc(C)on2)Cc2ccccc2Cl)cc1	CYP2C9 inh 82, CYP2C19 inhib 71
C=CCc1ccccc1OCC(O)Cn1ccnc1C (stereo not given)	CYP2C19 inhib 57.2
O=C(NCc1ccco1)c1n[nH]c(=O)c2ccccc12	none
CNCc1ccc(OCc2ccccc2)c(OC)c1	none
CCOC(=O)C1=C(C)NC(C)=C(C(=O)OCC)C1c1sccc1C	CYP2C9 inh 90, PostGolgi ctrl 38, CYP2C19 inhib 56
Cc1ccccc1-c1nc(CN2CCC(C(=O)N3CCC(C(N)=O)CC3)CC2)c(C)o1	none
COc1ccc(NC(=O)CC2C(=O)N(c3ccc(OC)cc3)C(=O)N2CCN2CCN(C)CC2)cc1 (stereo not given)	none
CCN1CCN(C(=O)CS(=O)(=O)Cc2nc(-c3ccc(C)cc3)oc2C)CC1	none
CCOC(=O)c1cccc(NS(=O)(=O)c2c(C)[nH]c(=O)[nH]c2=O)c1	none
CCN(CC)C(=O)Cc1cc(C(=O)O)c2ccccc2n1	none
CCCSc1nnc(C(C)C)n1N	none
CC(C)Oc1cccc(C(=O)NC(=S)Nc2ccc3c4c(cccc24)CC3)c1	none
CCCn1c(=O)c2c(C(=O)OCC)cc(-c3ccco3)nc2n(CCC)c1=O	CYP2C9 inh 60.9
O=C(NC1(C(F)(F)F)NC(=O)N(Cc2ccccc2)C1=O)c1cccnc1 (stereo not given)	none
O=C(O)c1ccc2noc(-c3ccccc3)c2c1	none
COc1ccc(-c2nn(C)c(=O)c3ccccc23)cc1NS(C)(=O)=O	CYP2C9 inh 51
N#Cc1nc(-c2cccs2)oc1NCc1ccc(Cl)cc1	none
CC(NS(C)(=O)=O)C(c1cccs1)N1CCN(c2ccc(F)cc2)CC1 (stereo not given)	none
O=C1C(=C2CCCCC2)SC(=S)N1Cc1ccco1	CYP2C19 inhib 59.9
Cc1ccc2[nH]c(=O)c(CN(Cc3cccs3)Cc3nnnn3Cc3ccccc3)cc2c1	CYP2C9 inh 60, CYP2C19 inhib 93

Assay outcomes from PubChem BioAssay.
